From PubChem BioAssay
For some of these results: Entries with a potency or affinity are not part of this list. Calls of active or inactive are those of the source. Unless noted, how the calls were made is not given here.

Legend:
[1] = antimalarial activity against Dd2 strain (AID 2302;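 active means growth inhibition above 50% at the single 2 µM test dose, taken to imply half-maximal potency below 2 µM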;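 further: 0% = DMSO untreated growth and 100% = chloroquine plus artemisinin killed control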); conditions: P. falciparum Dd2 in RBCs, LDH growth readout, 72 h; at 2 µM; active compounds read high
[2] = HepG2 cytotoxicity, primary screen, cytotoxicity control for P. falciparum antimalarial project, cell-based, ATP luminescence (AID 2303;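 active means inhibition above 50%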;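 further: 0% = DMSO wells and 100% = digitonin-killed cells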); conditions: HepG2 viability, 24-48 h, at 10 µM, active compounds read high
[3] = target: L-lactate dehydrogenase (Plasmodium falciparum (isolate CDC / Honduras)) (UniProt Q27743); experiment: PfLDH activity inhibition – cell lysate, 3D7 strain, counter-screen for P. falciparum growth inhibition project (AID 2304);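 further: 0% = vehicle and 100% = reference inhibitor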; conditions: P. falciparum 3D7 crude extract, LDH APAD/NBT absorbance; at 2 µM; active compounds read high
[4] = inhibition of 3D7 malaria parasite growth – strain 3D7 (AID 2306);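 further: 0% = DMSO wells and 100% = chloroquine plus artemisinin control wells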; conditions: P. falciparum 3D7 erythrocytic growth, LDH absorbance, 72 h; at 2 µM; active compounds read high
[5] = target: Calcium-dependent protein kinase 1 (Plasmodium falciparum (isolate 3D7)) (UniProt P62344); experiment: PfCDPK1 kinase inhibitors, biochemical, TCAMS library (AID 1159585; cut-off not given, nearly all actives have IC50 up to about 0.98 µM;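 further: inhibitors leave more ATP so luminescence rises with inhibition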); conditions: recombinant PfCDPK1, Kinase-Glo ATP depletion luminescence
[6] = target: Plasmodium falciparum protein kinase 6 (PK6, PF3D7_1337100) (UniProt Q8IDW1); experiment: PfPK6 kinase inhibitors, biochemical, TCAMS library (AID 1159586); conditions: recombinant PfPK6, Kinase-Glo ATP depletion luminescence
[7] = target: Protein kinase 7 (PK7), Plasmodium falciparum 3D7 (PF3D7_0213400) (UniProt Q7YTF7); experiment: inhibition of Plasmodium PK7 catalytic activity – biochemical, TCAMS antimalarial set, Kinase-Glo luminescence (AID 1159587); conditions: recombinant PfPK7, Kinase-Glo ATP depletion luminescence
[8] = target: Calcium-dependent protein kinase 4 (Plasmodium falciparum (isolate 3D7)) (UniProt Q8IBS5); experiment: PfCDPK4 kinase inhibitors, biochemical, TCAMS library (AID 1159588; cut-off not given, nearly all actives have IC50 up to about 0.91 µM); conditions: recombinant PfCDPK4, Kinase-Glo ATP depletion luminescence
Calcium-dependent protein kinase 4 (Plasmodium falciparum (isolate 3D7)), sequence (Q8IBS5 whole entry, looked up): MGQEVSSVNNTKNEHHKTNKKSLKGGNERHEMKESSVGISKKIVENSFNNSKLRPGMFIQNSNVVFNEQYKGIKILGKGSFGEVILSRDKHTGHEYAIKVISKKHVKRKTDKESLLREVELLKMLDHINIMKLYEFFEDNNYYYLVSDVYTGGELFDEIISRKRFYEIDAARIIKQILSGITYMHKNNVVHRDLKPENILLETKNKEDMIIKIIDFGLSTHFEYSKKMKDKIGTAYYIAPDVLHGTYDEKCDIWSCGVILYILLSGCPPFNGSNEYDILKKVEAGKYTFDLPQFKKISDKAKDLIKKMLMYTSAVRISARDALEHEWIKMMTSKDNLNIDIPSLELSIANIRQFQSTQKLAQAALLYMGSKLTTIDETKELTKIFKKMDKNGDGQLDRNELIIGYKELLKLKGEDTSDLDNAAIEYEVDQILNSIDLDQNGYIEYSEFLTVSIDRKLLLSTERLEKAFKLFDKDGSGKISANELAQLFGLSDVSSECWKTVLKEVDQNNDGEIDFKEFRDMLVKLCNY

Calcium-dependent protein kinase 1 (Plasmodium falciparum (isolate 3D7)), sequence (P62344 whole entry, looked up): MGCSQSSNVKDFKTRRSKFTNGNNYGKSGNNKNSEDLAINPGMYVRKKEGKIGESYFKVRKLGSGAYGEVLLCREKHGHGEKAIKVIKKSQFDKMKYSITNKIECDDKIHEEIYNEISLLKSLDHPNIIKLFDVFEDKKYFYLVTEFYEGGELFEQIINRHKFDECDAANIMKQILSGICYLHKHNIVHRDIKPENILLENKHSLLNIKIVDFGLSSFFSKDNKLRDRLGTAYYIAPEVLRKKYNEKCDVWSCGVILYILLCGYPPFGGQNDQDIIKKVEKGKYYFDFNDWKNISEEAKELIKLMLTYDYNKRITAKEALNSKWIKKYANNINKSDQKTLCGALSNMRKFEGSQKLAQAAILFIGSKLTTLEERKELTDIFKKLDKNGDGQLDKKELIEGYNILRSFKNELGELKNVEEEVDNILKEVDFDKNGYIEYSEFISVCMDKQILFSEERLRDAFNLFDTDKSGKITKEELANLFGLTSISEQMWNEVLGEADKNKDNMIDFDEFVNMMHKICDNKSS
Protein kinase 7 (PK7), Plasmodium falciparum 3D7 (PF3D7_0213400), sequence (Q7YTF7 1-343): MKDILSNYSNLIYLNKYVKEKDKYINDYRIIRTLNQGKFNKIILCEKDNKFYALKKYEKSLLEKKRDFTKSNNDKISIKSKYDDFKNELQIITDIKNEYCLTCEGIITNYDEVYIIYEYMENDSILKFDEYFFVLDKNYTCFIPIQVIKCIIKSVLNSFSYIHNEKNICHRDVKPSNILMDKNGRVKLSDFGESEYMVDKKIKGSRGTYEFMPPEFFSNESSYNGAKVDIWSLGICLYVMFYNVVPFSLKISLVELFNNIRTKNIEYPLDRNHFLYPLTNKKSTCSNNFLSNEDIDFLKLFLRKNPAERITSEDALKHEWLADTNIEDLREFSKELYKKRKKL
Plasmodium falciparum protein kinase 6 (PK6, PF3D7_1337100), sequence (Q8IDW1 1-305): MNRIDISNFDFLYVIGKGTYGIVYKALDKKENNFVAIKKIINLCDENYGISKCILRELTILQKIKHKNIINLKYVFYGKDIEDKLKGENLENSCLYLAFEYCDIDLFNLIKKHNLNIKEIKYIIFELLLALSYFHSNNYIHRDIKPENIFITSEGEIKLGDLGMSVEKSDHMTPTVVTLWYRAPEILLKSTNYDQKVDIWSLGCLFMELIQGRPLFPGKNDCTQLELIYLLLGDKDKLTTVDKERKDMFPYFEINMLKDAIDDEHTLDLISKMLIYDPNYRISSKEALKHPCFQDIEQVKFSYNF
L-lactate dehydrogenase (Plasmodium falciparum (isolate CDC / Honduras)), sequence (Q27743 whole entry, looked up): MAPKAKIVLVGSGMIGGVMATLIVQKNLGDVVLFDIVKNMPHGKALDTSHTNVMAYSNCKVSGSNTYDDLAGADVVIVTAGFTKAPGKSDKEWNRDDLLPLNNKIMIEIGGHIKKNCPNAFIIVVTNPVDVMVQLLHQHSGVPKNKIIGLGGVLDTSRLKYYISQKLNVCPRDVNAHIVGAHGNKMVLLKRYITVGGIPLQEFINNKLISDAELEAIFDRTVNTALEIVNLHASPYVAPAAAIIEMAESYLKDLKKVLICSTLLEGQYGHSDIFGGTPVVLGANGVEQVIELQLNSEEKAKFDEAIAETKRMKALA

CCC(C)c1cccc(C(C)CC)c1OCCCON1C(N)=NC(N)=NC1(C)C (stereo not given)
active: growth inhibition [1] 98% | inhibition [2] 51% | growth inhibition [4] 91%
inactive: inhibition [3] -4% | outcome [5] | outcome [6] | outcome [7] | outcome [8]

COc1ccc2nccc([C@@H](O)CN3CCC(NCCOc4cccc(F)c4F)CC3)c2c1
inactive: inhibition [2] 9% | inhibition [3] 3% | outcome [5] | outcome [6] | outcome [7] | outcome [8]
active: growth inhibition [1] 85% | growth inhibition [4] 102%

Cc1cccc2[nH]c(-c3cccc(-c4ccc(C(=O)N5CCCCC5C(C)O)cc4)c3)nc12 (stereo not given)
inactive: inhibition [2] 26% | inhibition [3] -2% | outcome [5] | outcome [6] | outcome [7] | outcome [8]
active: growth inhibition [1] 91% | growth inhibition [4] 100%

O=S(=O)(Nc1ccc(CCN2CCCCC2CCN2CCCC2)cc1)c1cccc2cccnc12 (stereo not given)
inactive: growth inhibition [1] 0% | inhibition [2] 20% | inhibition [3] 1% | outcome [5] | outcome [6] | outcome [7] | outcome [8]
active: growth inhibition [4] 100%

Oc1ccc(CCNCCCCCCNCCCc2ccc(Cl)cc2)cc1O
inactive: growth inhibition [1] 3% | inhibition [2] 13% | inhibition [3] -2% | outcome [5] | outcome [6] | outcome [7] | outcome [8]
active: growth inhibition [4] 87%

c1cc(-c2ccc(CNCc3ccsc3)cc2)cc(-c2nc3ccccc3[nH]2)c1
active: growth inhibition [1] 82% | growth inhibition [4] 101%
inactive: inhibition [2] 46% | inhibition [3] 2% | outcome [5] | outcome [6] | outcome [7] | outcome [8]

CCCCCC(=O)N1CCOC(CCN2CCC(c3ccccc3)CC2)(c2ccc(Cl)c(Cl)c2)C1 (stereo not given)
active: growth inhibition [1] 51% | growth inhibition [4] 89%
inactive: inhibition [2] 17% | inhibition [3] 1% | outcome [5] | outcome [6] | outcome [7] | outcome [8]

COc1ccc2nccc(NN=Cc3ccc(N(C)C)cc3)c2c1
inactive: inhibition [2] 4% | inhibition [3] -6% | outcome [5] | outcome [6] | outcome [7] | outcome [8]
active: growth inhibition [1] 95% | growth inhibition [4] 101%

CS(=O)(=O)c1ccc(CCNCc2ccc(-c3cccc(-c4nc5ccccc5[nH]4)c3)cc2)cc1
inactive: inhibition [2] 40% | inhibition [3] -4% | outcome [5] | outcome [6] | outcome [7] | outcome [8]
active: growth inhibition [1] 99% | growth inhibition [4] 100%

Cc1ncccc1C(=O)Nc1cccc(-c2cccc(-c3nc4ccc(C(F)(F)F)cc4[nH]3)c2)c1
active: growth inhibition [4] 96%
inactive: growth inhibition [1] 30% | inhibition [2] 34% | inhibition [3] 1% | outcome [5] | outcome [6] | outcome [7] | outcome [8]

CCCCCCCN(Cc1ccc(OC(C)(C)C(=O)OCC)cc1)C(=O)Nc1ccccc1OCC
inactive: inhibition [2] -5% | inhibition [3] -3% | outcome [5] | outcome [6] | outcome [7] | outcome [8]
active: growth inhibition [1] 94% | growth inhibition [4] 93%

O=[N+]([O-])c1ccc2nccnc2c1
inactive: growth inhibition [1] 0% | inhibition [2] -2% | inhibition [3] -1% | outcome [5] | outcome [6] | outcome [7] | outcome [8]
active: growth inhibition [4] 97%

CC(C)CNCc1ccc(-c2ccc(CNC3CCN(Cc4ccccc4)CC3)cc2)cc1
inactive: inhibition [2] 16% | inhibition [3] 4% | outcome [5] | outcome [6] | outcome [7] | outcome [8]
active: growth inhibition [1] 96% | growth inhibition [4] 100%

O=C(Nc1cccc(F)c1)NC1CCN(CCCCCNC(=O)[C@@H]2C[C@H]2c2ccc(Cl)c(Cl)c2)CC1
inactive: growth inhibition [1] 12% | inhibition [2] 41% | inhibition [3] 4% | outcome [5] | outcome [6] | outcome [7] | outcome [8]
active: growth inhibition [4] 101%

Cc1cc(N[C@@H](CC(C)C)C(=O)NC2CCCC2)nc(NCc2ccccc2C)n1
inactive: growth inhibition [1] 44% | inhibition [2] 2% | inhibition [3] -3% | outcome [5] | outcome [6] | outcome [7] | outcome [8]
active: growth inhibition [4] 98%

Cc1ccc(CN2CCN(Cc3cccc(NC(=O)c4ccc5ccccc5c4)c3)CC2)cc1C
inactive: growth inhibition [1] 23% | inhibition [3] -4% | outcome [5] | outcome [6] | outcome [7] | outcome [8]
active: inhibition [2] 62% | growth inhibition [4] 89%

NCCNc1ccnc2cc(Cl)ccc12
active: growth inhibition [1] 54% | growth inhibition [4] 101%
inactive: inhibition [2] 9% | inhibition [3] 4% | outcome [5] | outcome [6] | outcome [7] | outcome [8]

O=C(/C=C/c1ccc(Cl)c(Cl)c1)NCCCCCN1CCC(NC(=O)Nc2ccc(Cl)c(C(F)(F)F)c2)CC1
inactive: growth inhibition [1] 19% | inhibition [3] -1% | outcome [5] | outcome [6] | outcome [7] | outcome [8]
active: inhibition [2] 76% | growth inhibition [4] 99%

Nc1nccc2ccc(-c3ccc(Oc4ccccc4)cc3)cc12
inactive: inhibition [2] 36% | inhibition [3] -3% | outcome [5] | outcome [6] | outcome [7] | outcome [8]
active: growth inhibition [1] 80% | growth inhibition [4] 98%

CC(C)N1CCN(C(CN2CCN(CCCOc3cccc(-c4ccccc4)c3)CC2)c2ccc(F)cc2)CC1 (stereo not given)
inactive: inhibition [3] -2% | outcome [5] | outcome [6] | outcome [7] | outcome [8]
active: growth inhibition [1] 99% | inhibition [2] 100% | growth inhibition [4] 100%
